HCV inh: blocks hepatitis C virus. 340,000 tested, 3.4% active. Huh7.5.1 HCVcc-Cre infection, luciferase reporter, 44 h. Potency, µM (highest dose often 41.8 µM), actives largely listed as inhibitors. AID 651820
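1,000 cells/well; 4 h culture; + compound; + HCVcc-Cre (~0.5 moi); 44 h; luciferase substrate, RT 15 min; read 15 sec.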
Giardia FBPA inh: blocks Giardia fructose-bisphosphate aldolase activity; purified Giardia FBPA; 290,000 tested, 0.71% active; Potency, µM (series often up to 59.6 µM), usual class: inhibitors; note: nearly all actives have a fitted effect of over 55% in size
Target sequence (A8B2U2 whole entry, looked up): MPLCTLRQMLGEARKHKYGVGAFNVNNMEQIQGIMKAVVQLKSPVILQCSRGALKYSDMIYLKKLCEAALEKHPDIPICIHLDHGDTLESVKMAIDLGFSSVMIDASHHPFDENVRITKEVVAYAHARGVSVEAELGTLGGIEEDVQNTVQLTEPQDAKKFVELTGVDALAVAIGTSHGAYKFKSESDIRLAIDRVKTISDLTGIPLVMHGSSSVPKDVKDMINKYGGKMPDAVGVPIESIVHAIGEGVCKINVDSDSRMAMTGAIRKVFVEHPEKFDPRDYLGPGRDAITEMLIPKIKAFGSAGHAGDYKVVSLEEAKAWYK
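40 nM FBPA preincubated 10 min at RT with compound (up to 57.5 uM final), then substrate plus GAPDH/TPI/NAD/arsenate coupling and diaphorase/resazurin added. Fluorescence read after 20 min at RT, 525/598 nm.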
Vaccinia mCherry: vaccinia inhibition (mCherry reporter) | 310,000 tested, 0.63% active | Vaccinia virus mCherry reporter infection, fluorescence | Potency, µM (doses to about 36.5 µM), actives largely listed as inhibitors | AID 720579; calls by dose curve; tested in A549 cells; note: nearly all actives have a fitted effect of over 35% in size
HCMV antiviral: blocks human cytomegalovirus replication | HFF cells, HCMV-luciferase reporter, 72 h; active compounds read low | activity change, negative = inhibition, % at 57.5 µM | 410,000 tested, 4.5% active; in the data active = activity change below about -60%; inconclusive = no clear call, values can overlap the other calls; inactive = above about -39%
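Luciferase read-out from HCMV-luciferase-infected HFFs (MOI 1 PFU/cell) 72 h post infection at 37C; compounds added after 16 h cell attachment; activity normalized between buffer-only basal and Salinomycin (10uM) inhibitor controls.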
Vaccinia Venus: inhibitors of vaccinia virus (Venus reporter); Vaccinia virus Venus reporter expression, fluorescence; Potency, µM (doses to about 36.5 µM), usual class: inhibitors; 330,000 tested, 0.46% active; AID 720580; calls by dose curve; tested in A549 cells; note: nearly all actives have a fitted effect of over 30% in size
FMDV inh: blocks foot and mouth disease virus; FMDV antiviral cell-based qHTS; 410,000 tested, 1.2% active; AID 1159524; Potency, µM (doses to about 57.9 µM), most hits filed as inhibitors; calls by dose curve; tested in HEK293T cells; note: read-out not given here; nearly all actives have a fitted effect of over 45% in size
Hits are given with their value; ! = a repeat was not active; [ ] = another dose, or the depositor's remark. This is a sample that favours compounds with a hit; in the whole collection about 7.5% have one here. Unless noted, calls come from the whole dose curve; as a rule, active = well fitted curve in the direction sought with a large enough effect; inconclusive = small, poorly fitted or top-dose-only effect, or another doubt; inactive = no such curve, though single readings can be large; an effect the other way counts as inactive or inconclusive.

Results for CCOC(=O)c1ccccc1NS(=O)(=O)c1c(-c2ccc(C)cc2)csc1C(=O)OC ?
Vaccinia mCherry: inactive; HCMV antiviral: -65.2; Vaccinia Venus: inactive; FMDV inh: inactive

How did CC(=O)N(O)c1ccc(C=Cc2ccccc2)cc1 do in these assays?
Vaccinia mCherry: inconclusive; HCMV antiviral: -98.8; Vaccinia Venus: inactive; FMDV inh: inactive

Results for Cc1cccc(C)c1-n1c(=O)c2nc3ccccc3nc2c2ccccc21 ?
HCMV antiviral: -96

What do the screens show for `CCOC(=O)c1ccccc1NC(=O)Cn1c(-c2nonc2N)nc2ccccc21`?
HCV inh: inconclusive; Giardia FBPA inh: inactive; HCMV antiviral: -73.8; FMDV inh: inactive

How did CC(C)n1c(O)c(C2c3cc(Cl)ccc3Oc3[nH]c(=O)n(C(C)C)c(=O)c32)c(=O)[nH]c1=O (centres undefined) do in these assays?
HCV inh: 5µM; Giardia FBPA inh: inactive; Vaccinia mCherry: inactive[7.34 µM]; Vaccinia Venus: inactive[7.34 µM]; FMDV inh: 3.5µM

How did CC(=O)N1CCC2(CC1)CCN(C(=O)Nc1cccc(F)c1)CC2 do in these assays?
Giardia FBPA inh: inactive; FMDV inh: inactive

What do the screens show for `CC12CCC(C(=O)NCc3ccccc3)(OC1=O)C2(C)C` (centres undefined)?
HCV inh: inactive; Giardia FBPA inh: inactive; Vaccinia mCherry: inactive; HCMV antiviral: inactive; Vaccinia Venus: inactive; FMDV inh: inactive

Results for O=C(CC[C@H]1O[C@@H](n2ccc(=O)[nH]c2=O)[C@H](O)[C@@H]1O)NCC(c1ccccc1)c1ccccc1 ?
Vaccinia mCherry: inactive; HCMV antiviral: inactive; Vaccinia Venus: inactive; FMDV inh: inactive

Results for OCC1(CCOc2ccccc2)CCN(Cc2ccccc2OC(F)F)CC1 ?
HCV inh: inactive; Giardia FBPA inh: inactive; Vaccinia mCherry: inactive; HCMV antiviral: inactive; Vaccinia Venus: inactive; FMDV inh: inactive

How did CCC(C)NC(=O)c1cn(CC)c2cc(N3CCN(C(=O)c4ccco4)CC3)c(F)cc2c1=O (centres undefined) do in these assays?
HCV inh: 14µM; Vaccinia mCherry: 5µM; HCMV antiviral: inactive; Vaccinia Venus: inconclusive; FMDV inh: inactive

What do the screens show for `COc1ccccc1NC(=O)N1CCN(c2ccc3nnc(-c4ccc(F)cc4)n3n2)CC1`?
HCV inh: inactive; Giardia FBPA inh: inactive; Vaccinia mCherry: inconclusive; HCMV antiviral: -76!; Vaccinia Venus: inconclusive; FMDV inh: inactive

How did Cc1ccc(NC(=O)C2CCCN(c3ncnc4onc(C)c34)C2)cc1Cl (centres undefined) do in these assays?
Vaccinia mCherry: inconclusive; HCMV antiviral: inactive; Vaccinia Venus: inactive; FMDV inh: 20µM

Results for N#Cc1ccccc1NC(=O)CSC1=Nc2ccccc2C2CC=NN12 (centres undefined) ?
HCV inh: inactive; Giardia FBPA inh: inactive; Vaccinia mCherry: inactive; HCMV antiviral: -60.1; Vaccinia Venus: inactive; FMDV inh: inconclusive

What do the screens show for `Cc1ccc(C2(C)NC(=O)N(CC(=O)Nc3cc(S(=O)(=O)N4CCOCC4)ccc3C)C2=O)cc1` (centres undefined)?
HCV inh: inactive; Giardia FBPA inh: inactive; Vaccinia mCherry: inactive; HCMV antiviral: -101; Vaccinia Venus: inactive; FMDV inh: inactive

Results for COc1ccc(CN2CCN(C(=O)c3ccc(S(=O)(=O)NCc4ccco4)cc3)CC2)cc1 ?
HCV inh: inconclusive; Vaccinia mCherry: inactive; HCMV antiviral: -83; Vaccinia Venus: inactive; FMDV inh: inconclusive

What do the screens show for `CC(C)(C)c1ccc(CN2C3=NCCCN3c3ccccc32)cc1`?
HCV inh: 32µM; Giardia FBPA inh: inactive; Vaccinia mCherry: inconclusive; HCMV antiviral: -85; Vaccinia Venus: inconclusive; FMDV inh: inconclusive

How did CCOC(=O)C1=C(CN2CC(C)CC(C)C2)NC(=O)NC1c1ccc2c(c1)OCO2 (centres undefined) do in these assays?
HCV inh: inconclusive; Giardia FBPA inh: inactive; Vaccinia mCherry: inactive; HCMV antiviral: inconclusive; Vaccinia Venus: inactive; FMDV inh: inconclusive

How did CCOc1ccc(-c2nc(Cn3c(=O)cc(C)c4c(C)nn(-c5ccc(C)cc5)c43)c(C)o2)cc1 do in these assays?
Vaccinia mCherry: inactive; HCMV antiviral: inactive; Vaccinia Venus: inactive; FMDV inh: inactive

What do the screens show for `CCC1=C(OC(=O)N(CC)CC)N2C(=O)OC(=NCC3CC3)[C@]2(Cc2ccccc2)[C@H]2C1=CC[C@H]1C(=O)NC(=O)[C@H]12`?
HCV inh: inactive; Giardia FBPA inh: inactive; Vaccinia mCherry: inactive; HCMV antiviral: inactive; Vaccinia Venus: inactive; FMDV inh: inactive

How did Cn1cccc1C(=O)N1CCC2(CC1)CN(C(=O)Nc1ccccc1)C2 do in these assays?
Giardia FBPA inh: inactive; FMDV inh: inactive

Results for Cc1cccc(CSc2nc(N)c(C#N)c(-c3cccs3)c2C#N)c1 ?
HCV inh: 11µM; Giardia FBPA inh: inactive; HCMV antiviral: inactive; FMDV inh: inconclusive

What do the screens show for `CC(=O)Nc1ccc(NC(=O)C2CCN(c3ccc(C(F)(F)F)cn3)CC2)cc1`?
HCV inh: 12.6µM; Giardia FBPA inh: inactive; Vaccinia mCherry: inactive; HCMV antiviral: -67.2; Vaccinia Venus: inactive; FMDV inh: inactive

How did COC(=O)[C@@H]1[C@@H](C)N(Cc2ccccc2)C(=O)N[C@H]1c1cccc(C(F)(F)F)c1 do in these assays?
HCV inh: 2.82µM; Giardia FBPA inh: inactive[12.9 µM]; Vaccinia mCherry: inactive; HCMV antiviral: inactive; Vaccinia Venus: inactive; FMDV inh: inactive

Results for COc1ccc(C(c2c(NC(=O)c3ccco3)sc(C)c2C)N2CCOCC2)cc1 (centres undefined) ?
HCV inh: inconclusive; Vaccinia mCherry: inactive; HCMV antiviral: inactive; Vaccinia Venus: inactive; FMDV inh: inactive

How did CCn1c(Nc2ccccc2Cl)nc2ccccc21 do in these assays?
HCV inh: inactive; Giardia FBPA inh: inactive; Vaccinia mCherry: inactive; HCMV antiviral: inactive; Vaccinia Venus: inactive; FMDV inh: inactive

What do the screens show for `COc1ccc(CCNC(=O)C2CCN(c3ncnc4c3nc3n4CCCCC3)CC2)c(OC)c1`?
Vaccinia mCherry: inactive; HCMV antiviral: inactive; Vaccinia Venus: inactive; FMDV inh: inactive

What do the screens show for `CCOc1ccccc1-n1nnc(-c2nsc(NC(=O)c3ccc(C)cc3)n2)c1C`?
Vaccinia mCherry: inactive; HCMV antiviral: -74.5; Vaccinia Venus: inconclusive; FMDV inh: inconclusive

Results for CCCC1(CCC)C(=O)NC(=NCc2ccccc2)NC1=O ?
HCV inh: inconclusive; Giardia FBPA inh: inactive; Vaccinia mCherry: inconclusive; HCMV antiviral: inactive; Vaccinia Venus: 16µM; FMDV inh: inactive

Results for CCN(CC)CCNc1nc(-n2nc(C)cc2C)nc2sc3c(c12)CC(C)(C)OC3 ?
HCV inh: 11µM; Giardia FBPA inh: inactive; Vaccinia mCherry: inconclusive; HCMV antiviral: -64; Vaccinia Venus: inconclusive; FMDV inh: inactive

Results for COc1ccc([C@]23Cc4ccccc4C(O2)C2=C(CC(C)(C)CC2=O)O3)cc1 ?
Giardia FBPA inh: inactive[12.9 µM]

How did COc1ccc(Nc2cc3c(cn2)cc(-c2cccc(C(F)(F)F)c2)n3C)c(OC)c1 do in these assays?
HCMV antiviral: inactive

What do the screens show for `CC(=O)Oc1ccc(C2C3=C(CC(C)(C)CC3=O)Nc3cc4c(cc32)OCCO4)cc1` (centres undefined)?
HCV inh: inactive; Giardia FBPA inh: inactive; Vaccinia mCherry: inconclusive; HCMV antiviral: inactive; Vaccinia Venus: inactive; FMDV inh: inactive

Screening results deposited in PubChem BioAssay by National Center for Advancing Translational Sciences (NCATS).
